In PubChem BioAssay AID493042 (Johns Hopkins Ion Channel Center, 2011):
Entries with a potency or affinity are not part of this list. Active and inactive are the calls of the source.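 Rule for the calls: active = potentiation or inhibition seen at some tested dose and a dose response curve obtained; inactive = no potentiation or inhibition at any dose, or no curve.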

The molecules below were run against Potassium voltage-gated channel subfamily KQT member 1 (Homo sapiens) + Potassium voltage-gated channel subfamily E member 1 (Homo sapiens) (UniProt P15382+P51787) (assay: activation of human KCNQ1/KCNE1 current – automated patch clamp, CHO cells, selectivity assay for KCNQ2 activator project, dose response (AID 493042)). Details: series mostly up to 30 µM.
Chain of Potassium voltage-gated channel subfamily KQT member 1 (Homo sapiens) + Potassium voltage-gated channel subfamily E member 1 (Homo sapiens) (O88943 whole entry, looked up): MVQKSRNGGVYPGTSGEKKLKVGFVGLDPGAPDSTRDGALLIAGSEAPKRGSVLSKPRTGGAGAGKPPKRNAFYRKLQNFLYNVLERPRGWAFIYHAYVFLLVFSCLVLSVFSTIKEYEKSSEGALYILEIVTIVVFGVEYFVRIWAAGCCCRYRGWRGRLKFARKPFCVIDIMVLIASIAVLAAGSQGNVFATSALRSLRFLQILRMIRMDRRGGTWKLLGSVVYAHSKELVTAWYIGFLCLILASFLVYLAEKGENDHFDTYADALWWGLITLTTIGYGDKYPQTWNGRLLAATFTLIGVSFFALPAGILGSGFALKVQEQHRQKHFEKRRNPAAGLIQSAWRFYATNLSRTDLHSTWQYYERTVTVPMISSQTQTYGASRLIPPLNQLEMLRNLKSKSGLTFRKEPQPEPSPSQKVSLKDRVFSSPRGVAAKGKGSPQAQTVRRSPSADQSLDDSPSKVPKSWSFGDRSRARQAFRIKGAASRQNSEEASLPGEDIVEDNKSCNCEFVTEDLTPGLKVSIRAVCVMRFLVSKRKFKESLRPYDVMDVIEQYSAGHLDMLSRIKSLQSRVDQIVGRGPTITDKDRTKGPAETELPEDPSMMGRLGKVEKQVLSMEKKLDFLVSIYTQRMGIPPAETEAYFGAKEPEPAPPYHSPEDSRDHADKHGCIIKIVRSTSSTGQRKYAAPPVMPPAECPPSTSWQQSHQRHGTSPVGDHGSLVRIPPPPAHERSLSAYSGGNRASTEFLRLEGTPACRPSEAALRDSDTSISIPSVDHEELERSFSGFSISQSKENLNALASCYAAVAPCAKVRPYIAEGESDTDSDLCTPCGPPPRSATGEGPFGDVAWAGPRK
Chain of Potassium voltage-gated channel subfamily KQT member 1 (Homo sapiens) + Potassium voltage-gated channel subfamily E member 1 (Homo sapiens) (P51787 whole entry, looked up): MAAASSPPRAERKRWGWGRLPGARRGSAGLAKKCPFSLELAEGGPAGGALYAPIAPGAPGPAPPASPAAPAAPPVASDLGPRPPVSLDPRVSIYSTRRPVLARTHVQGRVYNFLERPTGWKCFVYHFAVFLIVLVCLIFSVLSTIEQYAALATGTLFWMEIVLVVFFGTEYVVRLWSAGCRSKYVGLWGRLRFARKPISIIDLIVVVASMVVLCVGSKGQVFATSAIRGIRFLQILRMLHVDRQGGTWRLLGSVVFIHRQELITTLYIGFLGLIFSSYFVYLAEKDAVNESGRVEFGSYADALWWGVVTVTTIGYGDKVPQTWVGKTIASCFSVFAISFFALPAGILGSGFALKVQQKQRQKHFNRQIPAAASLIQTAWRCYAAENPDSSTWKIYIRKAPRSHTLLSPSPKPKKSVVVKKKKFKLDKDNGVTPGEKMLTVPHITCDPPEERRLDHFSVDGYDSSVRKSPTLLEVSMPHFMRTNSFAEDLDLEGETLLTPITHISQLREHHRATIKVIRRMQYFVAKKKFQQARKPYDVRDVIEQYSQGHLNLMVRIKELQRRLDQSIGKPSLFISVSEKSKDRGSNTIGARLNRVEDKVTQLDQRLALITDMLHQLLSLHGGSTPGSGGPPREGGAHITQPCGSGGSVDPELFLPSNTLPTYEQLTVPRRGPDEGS

outcome, inactive:
CCCCC(=O)Nc1c(C)cc(C)cc1Cl, Cc1cccc(C)c1NC(=O)C1CC2CCC1C2 (stereo not drawn), Cc1cc(C)c(NC(=O)CC(C)(C)C)c(Cl)c1
